Laboratory results: PubChem BioAssay (NCI)
Values joined by “and” are separate entries in the source; they are usually repeats but may differ in a detail not shown here. Equal entries are not always repeated. Compounds without any hit were thinned out: in the full panel of roughly 79,000, 15% have a hit. A number with no mark means an inactive call. Active and inactive are the calls of the source. No stated cut-off is given here; in the data, active means growth inhibition above about 70%; inactive means the rest.

Legend:
[1] = NCI Yeast Anticancer Drug Screen. Data for the rad50 strain (AID 155);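 further: 0% = growth of vehicle-only cultures of the same strain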; settings: S. cerevisiae rad50 strain growth inhibition, active compounds read high
In short: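 Yeast carrying a defined DNA repair defect were exposed to test compounds, and growth was compared with vehicle-treated controls to give percent inhibition.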

[2] = NCI Yeast Anticancer Drug Screen. Data for the mec2-1 strain (AID 157); settings: S. cerevisiae mec2-1 strain, active compounds read high
In short: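 Growth inhibition is read against vehicle-treated controls after compound exposure of the mec2-1 yeast strain, which is defective in DNA damage repair or cell cycle control.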

[3] = NCI Yeast Anticancer Drug Screen. Data for the sgs1 mgt1 strain (AID 161);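 further: 0% = growth of cultures given vehicle only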; settings: S. cerevisiae sgs1 mgt1 strain, active compounds read high
In short: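 Percent growth inhibition was derived by comparing compound-exposed mutant yeast with vehicle-exposed cultures. The strain carries alterations in DNA damage repair.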

[4] = NCI Yeast Anticancer Drug Screen. Data for the cln2 rad14 strain (AID 165);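 further: 0% = growth equal to vehicle treated cultures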; settings: S. cerevisiae cln2 rad14 strain, active compounds read high
In short: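 Growth inhibition, relative to vehicle-treated controls, is the read-out. The test organism is a yeast strain with defined genetic alterations, cln2 rad14.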

[5] = NCI Yeast Anticancer Drug Screen. Data for the bub3 strain (AID 167); settings: S. cerevisiae bub3 mutant strain, active compounds read high
In short: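 Compounds were applied to a genetically altered yeast strain carrying a cell-cycle control defect. Growth inhibition was scored against vehicle-treated controls.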

[6] = NCI Yeast Anticancer Drug Screen. Data for the mlh1 rad18 strain (AID 175); settings: S. cerevisiae mlh1 rad18 strain growth inhibition, active compounds read high
In short: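 Cells of a genetically altered yeast strain, deficient in DNA damage repair, were treated with compound. Their growth was then compared with that of vehicle-treated cultures to give inhibition.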

[7] = at 5.0 µM (retest, dose inferred, filed as 0.5)
[8] = at 50.0 µM (retest, dose inferred, filed as 5.0)

Structure (SMILES) | growth inhibition [1, 7] | growth inhibition [1, 8] | growth inhibition ([1]; at 50.0 µM) | growth inhibition [2, 7] | growth inhibition [2, 8] | growth inhibition ([2]; at 50.0 µM) | growth inhibition [3, 7] | growth inhibition [3, 8] | growth inhibition ([3]; at 50.0 µM) | growth inhibition [4, 7] | growth inhibition [4, 8] | growth inhibition ([4]; at 50.0 µM) | growth inhibition [5, 7] | growth inhibition [5, 8] | growth inhibition ([5]; at 50.0 µM) | growth inhibition [6, 7] | growth inhibition [6, 8] | growth inhibition ([6]; at 50.0 µM)
O=S(=O)(F)c1ccc(Cl)cc1C[P+](c1ccccc1)(c1ccccc1)c1ccccc1 | 20% | 77% (active) | 45.9% | 22% | 82% (active) | 19.9% | 13% | 76% (active) | 53.5% | 0% | 54% | 11.1% | 12% | 82% (active) | 38.2% | 20% | 86% (active) | 69%
CN[C@H]1C[C@@H]2O[C@@](C)([C@H]1OC)n1c3ccccc3c3c4c(c5c6ccccc6n2c5c31)C(=O)NC4 | 99% (active) | 99% (active) | 92.3% (active) | 99% (active) | 99% (active) | 92.9% (active) | 97% (active) | 99% (active) | 90.6% (active) | 96% (active) | 99% (active) | 91.5% (active) | 98% (active) | 98% (active) | 91.8% (active) | 98% (active) | 99% (active) | 91.8% (active)
c1ccc(P(CC[As](c2ccccc2)c2ccccc2)CC[As](c2ccccc2)c2ccccc2)cc1 | 95% (active) | 95% (active) | 89% (active) | 81% (active) | 81% (active) | 90.8% (active) | 47% | 47% | 88.5% (active) | 76% (active) | 76% (active) | 89.3% (active) | 84% (active) | 84% (active) | 90.8% (active) | 80% (active) | 80% (active) | 88.6% (active)
CCCCCCCCCCCCCC(=O)O | -7% | 18% | 4.15% and 34.9% | 11% | 63% | 7.2% and -10.9% | 11% | 88% (active) | 15.4% and 27.3% | 1% | 20% | 66.5% and 24.1% | -7% | 29% | 57.7% and 11.7% | 5% | 87% (active) | -6.2% and 13.4%
N#C[S-].[Ce+3].c1ccc(-c2ccccn2)nc1.c1ccc(-c2ccccn2)nc1.c1ccc(-c2ccccn2)nc1 | 63% | 98% (active) | 91.5% (active) | 43% | 99% (active) | 94% (active) | 51% | 99% (active) | 92.9% (active) | 31% | 93% (active) | 91.5% (active) | 55% | 98% (active) | 92.3% (active) | 63% | 98% (active) | 91.4% (active)
CCCCN1C(=O)C2C(C1=O)C1(Cl)C(Cl)=C(Cl)C2(Cl)C1(Cl)Cl (stereo unspecified) | 17% | 98% (active) | 95.3% (active) | 17% | 99% (active) | 96% (active) | 11% | 98% (active) | 98.9% (active) | 13% | 98% (active) | 99% (active) | 3% | 98% (active) | 76.5% (active) | 21% | 98% (active) | 76.7% (active)
Nc1cc(Cl)ccc1C(=O)c1ccccc1Cl | -1% | 98% (active) | 98.8% (active) | -4% | 99% (active) | 99% (active) | 2% | 98% (active) | 98.8% (active) | -6% | 98% (active) | 96.8% (active) | -9% | 98% (active) | 98% (active) | -4% | 99% (active) | 98.2% (active)
CCC(=O)O[C@H]1CC[C@H]2[C@@H]3CCC4=C/C(=N/OC(=O)c5cccc6c(=O)c7ccccc7[nH]c56)CC[C@]4(C)[C@H]3CC[C@]12C | 29% | 83% (active) | 53.8% | 26% | 31% | 77.4% (active) | -26% | 52% | 79.3% (active) | -14% | 43% | 47.1% | 10% | 66% | 74.4% (active) | 29% | 40% | 17.6%
CCC(C)(C)c1ccc(OP(=S)(S)Oc2ccc(C(C)(C)CC)cc2)cc1 | -1% | 92% (active) | 88.5% (active) | 3% | 96% (active) | 68.7% | -7% | 95% (active) | 94.9% (active) | 4% | 90% (active) | 90.7% (active) | -1% | 94% (active) | 31.5% | -4% | 95% (active) | 90.5% (active)
O=[N+]([O-])c1ccc(C=Cc2ccc(C(F)(F)F)cc2)cc1.[C-]#[O+].[C-]#[O+].[C-]#[O+].[Cr] | 2% | 67% | 29% | 0% | 51% | 55.8% | 17% | 60% | 72.5% (active) | -22% | 60% | 26.6% | 0% | 75% (active) | 73.2% (active) | 12% | 72% (active) | 73.9% (active)
[Br][Ni][Br].c1ccc(CN2CCN(Cc3ccccc3)CCN(Cc3ccccc3)CCN(Cc3ccccc3)CC2)cc1 | 0% | 82% (active) | 96.7% (active) | 0% | 62% | 98.3% (active) | -2% | 65% | 97.6% (active) | -2% | 78% (active) | 98.2% (active) | 3% | 92% (active) | 98.5% (active) | 3% | 92% (active) | 98.2% (active)
O=C1c2ccccc2[Se](=O)N1c1ccccc1 (stereo unspecified) | 50% | 96% (active) | 93.1% (active) | 61% | 99% (active) | 93.9% (active) | 23% | 96% (active) | 93% (active) | 45% | 98% (active) | 91.7% (active) | 72% (active) | 99% (active) | 90.8% (active) | 83% (active) | 98% (active) | 90.8% (active)
CCNC(=O)O/N=C1/C=C2CC[C@@H]3C(CC[C@@]4(C)C3CC[C@@H]4OC(=O)NCC)[C@@]2(C)CC1 (stereo partly specified) | 94% (active) | 66% | 97.8% (active) | 97% (active) | 45% | 98.1% (active) | 97% (active) | 72% (active) | 97.5% (active) | 96% (active) | 14% | 96.2% (active) | 93% (active) | 58% | 97.2% (active) | 97% (active) | 69% | 97.5% (active)
Cc1cc(-c2ccccc2)cc(C)[n+]1[O-] | -1% | 20% | 20.7% | -6% | 13% | 28.1% | -6% | 12% | 54.6% | -8% | -13% | -31.3% | -2% | 14% | -12.7% | -4% | 30% | 5.4%
Cn1cc(/C=C/[N+](=O)[O-])c2ccccc21 | 7% | 95% (active) | 97.1% (active) | -2% | 96% (active) | 97.3% (active) | 2% | 97% (active) | 98.4% (active) | 26% | 98% (active) | 96.5% (active) | 22% | 97% (active) | 97.7% (active) | 19% | 97% (active) | 97.3% (active)
Cc1ccccc1NC(=O)CBr | 39% | 98% (active) | 98.5% (active) | 12% | 99% (active) | 98.6% (active) | 37% | 99% (active) | 99.3% (active) | 18% | 98% (active) | 95.5% (active) | -38% | 99% (active) | 98.2% (active) | 37% | 99% (active) | 98.3% (active)
CCC[N+](CCC)(CCC)CCC.N#CN=C([SH2+])[SH2+].N#CN=C([SH2+])[SH2+].[Pt+2] | -1% | 7% | 79.3% (active) | -4% | 2% | 44% | 4% | 39% | 89.9% (active) | -6% | -7% | 14.1% | -5% | -1% | 14.1% | 20% | 57% | 49.9%
